PubChem BioAssay (NCATS)
Records with an inconclusive call do not appear. Unless noted, calls come from the whole dose curve; as a rule, active = well fitted curve in either direction with a large enough effect (not every such curve was filed as active); inconclusive = small, poorly fitted or top-dose-only effect, or another doubt; inactive = flat fitted curve, though single readings scatter.

Key:
[1] = AP1 Signaling Pathway (AID 357); details: ME-180 AP-1-bla reporter, EGF-induced, beta-lactamase ratio, 5 h; at 17.2 µM (top of the series) unless noted; note: % is set by controls: 0 for no effect and ±100 for the full control effect
In short: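 AP-1-bla ME-180 cells with beta-lactamase reporter under AP-1 response element, stimulated with EC50 EGF; compounds titrated, 5 hours at 37 degrees Celsius. CCF4 read at 460/530 nm ratio; positive and negative modulators judged by AC50.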

[2] = NFAT Signaling Pathway (AID 444); details: Jurkat NFAT-bla M1, carbachol, beta-lactamase ratio, 5 h; at 17.2 µM (top of the series) unless noted;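 note: carbachol stimulus at about its EC50 of 1 µM final; % is set by controls: 0 for no effect and ±100 for the full control effect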
In short: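 Jurkat cells carrying an NFAT-driven β-lactamase reporter and co-transfected muscarinic M1 receptor were treated with compound plus carbachol (1 uM final, an EC50 level) for 5 h at 37 °C. CCF4 loading followed for 1 h at RT; 460/530 nm ratio gave %activity.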

[3] = Stat Signaling Pathway (AID 446); details: ME-180 (cervical carcinoma) SIE beta-lactamase reporter, IL-6 stimulated, 5 h; at 17.2 µM (top of the series) unless noted;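 note: ME-180 cervical cancer cells given 40 pM IL-6 alongside compound; SIE-controlled beta-lactamase reporter measured as 460/530 nm FRET emission ratio; % is set by controls: 0 for no effect and ±100 for the full control effect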
In short: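 FRET read-out (405 nm excitation, 460/530 nm emission) of a beta-lactamase reporter under a STAT-inducible element in ME-180 cervical carcinoma cells. Cells with compound receive 40 pM IL-6 for 5 h. Values are normalised to AC90 stimulation and AC90 JAK-inhibitor controls.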

[4] = molecular target: Glucocorticoid receptor (Homo sapiens) (UniProt P04150); test: GR-GFP Redistribution (AID 450;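 active = compounds whose dose series gives a full or clear partial fitted curve of increased nuclear translocation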; note: potency is the fitted concentration of half-maximal effect)
Chain of Glucocorticoid receptor (Homo sapiens) (P04150 whole entry, looked up): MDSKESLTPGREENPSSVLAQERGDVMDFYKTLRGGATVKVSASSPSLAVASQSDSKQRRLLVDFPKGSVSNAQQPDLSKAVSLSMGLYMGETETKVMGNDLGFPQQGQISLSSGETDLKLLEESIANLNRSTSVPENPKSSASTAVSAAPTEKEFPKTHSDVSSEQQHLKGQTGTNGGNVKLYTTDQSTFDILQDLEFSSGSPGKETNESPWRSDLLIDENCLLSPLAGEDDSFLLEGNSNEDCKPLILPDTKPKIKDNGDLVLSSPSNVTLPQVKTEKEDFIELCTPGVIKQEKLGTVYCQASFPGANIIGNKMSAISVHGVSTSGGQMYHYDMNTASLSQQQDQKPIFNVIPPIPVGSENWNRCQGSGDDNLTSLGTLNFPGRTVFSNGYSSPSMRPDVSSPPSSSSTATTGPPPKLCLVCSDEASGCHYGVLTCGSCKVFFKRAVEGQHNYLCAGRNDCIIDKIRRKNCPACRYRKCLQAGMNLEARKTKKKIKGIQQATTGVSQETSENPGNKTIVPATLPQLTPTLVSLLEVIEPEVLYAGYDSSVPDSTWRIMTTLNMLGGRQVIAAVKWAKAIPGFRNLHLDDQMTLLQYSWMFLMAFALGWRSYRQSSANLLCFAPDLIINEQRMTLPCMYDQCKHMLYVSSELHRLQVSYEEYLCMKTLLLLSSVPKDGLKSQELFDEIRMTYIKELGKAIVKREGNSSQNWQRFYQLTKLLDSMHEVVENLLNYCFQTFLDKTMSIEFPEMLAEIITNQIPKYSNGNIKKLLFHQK

CCN(CC)C(=O)CSC1=C(C#N)C(c2cccs2)C=C(C)N1 (stereo unspecified)
inactive: activity change, negative = inhibition [1] -28.4% | activity change, negative = inhibition [2] -9.19% | activity, negative = inhibition [3] 6.46% | Potency [4] > 20.6 µM

CC(=O)Nc1ccc(NCC(O)COc2ccccc2)cc1 (stereo unspecified)
inactive: activity change, negative = inhibition [1] -3% | activity change, negative = inhibition [2] -5.41% | activity, negative = inhibition [3] 3.96% | Potency [4] > 20.6 µM

CSc1nc2sc3c(c2c2nncn12)CCC3
inactive: activity change, negative = inhibition [1] -7.57% | activity change, negative = inhibition [2] -18% | activity, negative = inhibition [3] -3.42% | Potency [4] > 20.6 µM

CCCCC(=O)NC(Nc1ccc(C)cn1)(C(=O)OCC)C(F)(F)F (stereo unspecified)
inactive: activity change, negative = inhibition [1] 6.8% | activity change, negative = inhibition [2] -3.17% | activity, negative = inhibition [3] -20.4% | Potency [4] > 20.6 µM

CCN(CC)CCN1C(=O)C(=O)/C(=C(/O)c2ccc(Cl)cc2)C1c1ccncc1 (stereo unspecified)
inactive: activity change, negative = inhibition [1] -3.59% | activity change, negative = inhibition [2] 22.9% | activity, negative = inhibition [3] 7.2% | Potency [4] > 20.6 µM

CC1(C)Cc2c(C#N)c(N3CCOCC3)nc(Cc3ccccc3)c2CO1
inactive: activity change, negative = inhibition [1] -20.2% | activity change, negative = inhibition [2] -28.9% | activity, negative = inhibition [3] -7.6% | Potency [4] > 20.6 µM

Cc1ccc(OCC(=O)NCC(=O)n2nc(C)cc2C)cc1
inactive: activity change, negative = inhibition [1] -4.61% | activity change, negative = inhibition [2] -11.6% | activity, negative = inhibition [3] -3.12% | Potency [4] > 20.6 µM

COc1cccc(NC(=O)c2cc(C(=O)Nc3cccc(OC)c3)n(C)n2)c1
inactive: activity change, negative = inhibition [1] -12.7% | activity change, negative = inhibition [2] -14.3% | activity, negative = inhibition [3] -3.92% | Potency [4] > 20.6 µM

CCCCCOc1ccc(C(=O)NCC(=O)NCC(=O)OCC)cc1
inactive: activity change, negative = inhibition [1] -2.64% | activity change, negative = inhibition [2] -2.75% | activity, negative = inhibition [3] -0.468% | Potency [4] > 20.6 µM

Cc1ccc(C2C(C(=O)c3cc4ccccc4o3)=C(O)C(=O)N2CCCN(C)C)cc1 (stereo unspecified)
inactive: activity change, negative = inhibition [1] 4.95% | activity change, negative = inhibition [2] -2.86% | activity, negative = inhibition [3] 1.75% | Potency [4] > 20.6 µM

CCNC(=O)Nn1c(C)nnc1C
inactive: activity change, negative = inhibition [1] 15.4% | activity change, negative = inhibition [2] -5.86% | activity, negative = inhibition [3] 6.6% | Potency [4] > 20.6 µM

Cn1c(=O)c2c(nc(Br)n2CCSc2ncccn2)n(C)c1=O
inactive: activity change, negative = inhibition [1] 10.3% | activity change, negative = inhibition [2] 8.82% | activity, negative = inhibition [3] -0.734% | Potency [4] > 20.6 µM

COc1ccc(C2CC(C(F)(F)F)n3ncc(C(=O)NCC4CCCO4)c3N2)cc1OC (stereo unspecified)
inactive: activity change, negative = inhibition [1] -0.991% | activity change, negative = inhibition [2] 3.91% | activity, negative = inhibition [3] -0.435% | Potency [4] > 20.6 µM

Cc1noc(COc2ccccc2OCC(O)CNC(C)(C)C)n1 (stereo unspecified)
inactive: activity change, negative = inhibition [1] 4.01% | activity change, negative = inhibition [2] -1.96% | activity, negative = inhibition [3] 1.99% | Potency [4] > 20.6 µM

COC(=O)CN(c1nc(C)cc(OC)n1)S(=O)(=O)c1ccccc1
inactive: activity change, negative = inhibition [1] -9.15% | activity change, negative = inhibition [2] -15.3% | activity, negative = inhibition [3] 8.46% | Potency [4] > 20.6 µM

CCCCOC(=O)CSC1=C(C#N)C(c2ccccc2OC)C(C#N)C(=O)N1 (stereo unspecified)
inactive: activity change, negative = inhibition [1] -23.2% | activity change, negative = inhibition [2] 20.9% | activity, negative = inhibition [3] -14% | Potency [4] > 20.6 µM

N#Cc1c(SCC(=O)O)nc(N2CCCCC2)c2c1CCCC2
inactive: activity change, negative = inhibition [1] 6.2% | activity change, negative = inhibition [2] 10.4% | activity, negative = inhibition [3] -7.23% | Potency [4] > 20.6 µM

N#C/C(=C\c1c(N2CCC(C(N)=O)CC2)nc2ccccn2c1=O)S(=O)(=O)c1ccccc1
inactive: activity change, negative = inhibition [1] -8.19% | activity change, negative = inhibition [2] 29.6% | activity, negative = inhibition [3] -1.65% | Potency [4] > 20.6 µM

CC(Sc1ccc2ccccc2n1)C(=O)O (stereo unspecified)
inactive: activity change, negative = inhibition [1] 14.7% | activity change, negative = inhibition [2] 9.86% | activity, negative = inhibition [3] 5.88% | Potency [4] > 20.6 µM
